According to a collection of fitness landscapes (doi:10.1038/s41467-024-54723-y):
Over roughly 18,000 sequences, “TetR repression strength (sort-seq, GFP reporter)” has its median near 0.23; the highest 2% begin near 0.68. The sample holds the highest values, similar sequences and a random draw of the others, so the mix is not that of the screen.

Molecular target: TetR (class B, Tn10) (UniProt P04483)
Assay: TetR repression strength (sort-seq, GFP reporter) (relative to tetO2 = 1); higher = stronger repression
Conditions: E. coli
Procedure, shortened: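 In LB with 50 µg/mL chloramphenicol, E. coli SIG10-MAX holding a low-copy library with eight randomized operator positions between a constitutive promoter and sfGFP, plus constitutive TetR, grew for 5 h at 37 °C. FACS then sorted 10^6 cells into 13 fluorescence bins for Illumina sequencing of each bin. Repression strength equals the top bin index plus one less the read-weighted mean bin, normalized to the unaltered operator. Values from three independent transformations were averaged when reads were ≥30 in every replicate and the CV was ≤0.5.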

Chain of TetR (class B, Tn10) (P04483 whole entry): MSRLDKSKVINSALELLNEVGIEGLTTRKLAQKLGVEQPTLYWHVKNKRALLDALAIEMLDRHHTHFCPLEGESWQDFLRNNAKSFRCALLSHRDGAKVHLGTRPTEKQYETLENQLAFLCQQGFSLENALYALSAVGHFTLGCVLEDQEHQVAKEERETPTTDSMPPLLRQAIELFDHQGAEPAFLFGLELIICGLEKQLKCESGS

| Sequence | TetR repression strength |
| --- | --- |
| TCCCGGACAGTCCGTGAGA | 0.196 |
| TCCCCAGCAGTTTAGGAGA | 0.207 |
| TCCCTTGCAGTTAACGAGA | 0.104 |
| TCCCAGGGAGTAAAGGAGA | 0.188 |
| TCCCGTTTAGTGGGTGAGA | 0.306 |
| TCCCTATCAGTTTTTGAGA | 0.472 |
| TCCCCAGCAGTTTCCGAGA | 0.275 |
| TCCCTTCTAGTTAAGGAGA | 0.283 |
| TCCCGGTCAGTCTTTGAGA | 0.165 |
| TCCCAAGAAGTGAAAGAGA | 0.2 |
| TCCCCTTGAGTGTTTGAGA | 0.302 |
| TCCCAGTAAGTGTCGGAGA | 0.811 |
| TCCCCCATAGTCGGCGAGA | 0.134 |
| TCCCGGGCAGTGCCTGAGA | 0.283 |
| TCCCTTAGAGTGGTCGAGA | 0.215 |
| TCCCCGAAAGTGGCCGAGA | 0.0544 |
| TCCCGAGTAGTGGAGGAGA | 0.155 |
| TCCCCGGGAGTGAGGGAGA | 0.13 |
| TCCCTTATAGTGTAGGAGA | 0.0398 |
| TCCCTCGGAGTGGGTGAGA | 0.988 |
| TCCCGTTGAGTTTCTGAGA | 0.744 |
| TCCCGAACAGTGGGAGAGA | 0.231 |
| TCCCGTACAGTGTTAGAGA | 0.284 |
| TCCCCCGGAGTAGAGGAGA | 0.187 |
| TCCCCGATAGTCGTGGAGA | 0.177 |
| TCCCGCTGAGTTAGGGAGA | 0.929 |

| Sequence | TetR repression strength |
| --- | --- |
| TCCCCTGCAGTATGAGAGA | 0.855 |
| TCCCGGCGAGTAGAAGAGA | 0.418 |
| TCCCAGTAAGTGGGGGAGA | 0.196 |
| TCCCACTCAGTATGTGAGA | 0.108 |
| TCCCTTAAAGTGCTCGAGA | 0.747 |
| TCCCGCCGAGTAGGCGAGA | 0.34 |
| TCCCTTCTAGTTGGCGAGA | 0.281 |
| TCCCGGACAGTCGACGAGA | 0.0556 |
| TCCCCTTGAGTGGACGAGA | 0.325 |
| TCCCGAGTAGTTAACGAGA | 0.857 |
| TCCCTTCTAGTTTTTGAGA | 0.415 |
| TCCCAATCAGTGGCAGAGA | 0.433 |
| TCCCGACCAGTGCAGGAGA | 0.805 |
| TCCCTCTCAGTCAGAGAGA | 0.423 |
| TCCCGAGTAGTCCTCGAGA | 0.207 |
| TCCCGAATAGTATCAGAGA | 0.207 |
| TCCCGGAGAGTGTATGAGA | 0.188 |
| TCCCTTTCAGTGTTAGAGA | 0.459 |
| TCCCGCTGAGTTACGGAGA | 0.652 |
| TCCCTATCAGTGCCAGAGA | 0.743 |
| TCCCAAAAAGTGTGGGAGA | 0.415 |
| TCCCGTGGAGTGTTGGAGA | 0.325 |
| TCCCCATTAGTAGTCGAGA | 1.01 |
| TCCCTTGTAGTCCGGGAGA | 0.387 |
| TCCCGCTGAGTCGGCGAGA | 0.15 |
| TCCCGCGGAGTTTATGAGA | 0.184 |

| Sequence | TetR repression strength |
| --- | --- |
| TCCCGCTCAGTTGTAGAGA | 0.421 |
| TCCCGGGTAGTCAAGGAGA | 0.296 |
| TCCCTGCAAGTACCTGAGA | 0.308 |
| TCCCTCCCAGTGTCGGAGA | 0.295 |
| TCCCAGCGAGTGCAAGAGA | 0.364 |
| TCCCGTTCAGTGACAGAGA | 0.504 |
| TCCCGCGTAGTTGTTGAGA | 0.402 |
| TCCCCGCCAGTAAAAGAGA | 0.389 |
| TCCCTTTCAGTGATGGAGA | 0.574 |
| TCCCGGTAAGTAGGAGAGA | 0.229 |
| TCCCCAAAAGTTTTGGAGA | 0.276 |
| TCCCTATGAGTTTGAGAGA | 0.33 |
| TCCCTGAGAGTTCGCGAGA | 0.0305 |
| TCCCCTTGAGTTACCGAGA | 0.307 |
| TCCCGTCGAGTGGGAGAGA | 0.494 |
| TCCCATAAAGTGACGGAGA | 0.305 |
| TCCCTAGCAGTGTTTGAGA | 0.369 |
| TCCCGGGCAGTCGTGGAGA | 0.285 |
| TCCCGCGTAGTGTACGAGA | 0.108 |
| TCCCTATCAGTTATAGAGA | 0.809 |
| TCCCGATGAGTTAGGGAGA | 0.296 |
| TCCCAGTCAGTTCAGGAGA | 0.096 |
| TCCCTCGTAGTCTGAGAGA | 1.03 |
| TCCCTGGGAGTAAGGGAGA | 0.28 |
| TCCCTTCTAGTTGTTGAGA | 0.216 |
| TCCCTCCCAGTCGCGGAGA | 0.291 |

| Sequence | TetR repression strength |
| --- | --- |
| TCCCTTTCAGTATGGGAGA | 0.422 |
| TCCCCTAGAGTCCTGGAGA | 0.952 |
| TCCCAAATAGTGGGGGAGA | 1.1 |
| TCCCCACTAGTCCGTGAGA | 0.279 |
| TCCCTGCTAGTGATCGAGA | 0.745 |
| TCCCCAGTAGTGGGCGAGA | 0.963 |
| TCCCAATCAGTCAAAGAGA | 0.676 |
| TCCCTTGCAGTGATAGAGA | 0.657 |
| TCCCGGCGAGTCGTTGAGA | 0.801 |
| TCCCTAACAGTCCACGAGA | 0.205 |
| TCCCTTAAAGTACTCGAGA | 1.16 |
| TCCCCGAGAGTGCTGGAGA | 0.252 |
| TCCCTGGTAGTTGCTGAGA | 0.189 |
| TCCCTATGAGTTATAGAGA | 0.439 |
| TCCCCCAAAGTGAAGGAGA | 0.104 |
| TCCCAGTGAGTTCGCGAGA | 0.402 |
| TCCCAATCAGTGGTAGAGA | 0.521 |
| TCCCTATCAGTACCAGAGA | 0.514 |
| TCCCCGCTAGTTAAGGAGA | 0.755 |
| TCCCGGACAGTGAGAGAGA | 0.246 |
| TCCCCTTAAGTGGTAGAGA | 0.201 |
| TCCCCTCAAGTTAGGGAGA | 0.304 |
| TCCCGTGCAGTGCCCGAGA | 0.361 |
| TCCCGACCAGTGACAGAGA | 0.644 |
| TCCCTCTAAGTTGAGGAGA | 0.0793 |
| TCCCGGAAAGTCTAGGAGA | 0.216 |

| Sequence | TetR repression strength |
| --- | --- |
| TCCCCGGTAGTTTGCGAGA | 0.971 |
| TCCCAGGTAGTAATAGAGA | 0.443 |
| TCCCGATTAGTAGGGGAGA | 0.844 |
| TCCCTCGCAGTGGATGAGA | 0.323 |
| TCCCCAGGAGTCTAGGAGA | 0.284 |
| TCCCAGTCAGTGAAAGAGA | 0.62 |
| TCCCCCCCAGTCGATGAGA | 0.409 |
| TCCCTTTAAGTTGACGAGA | 0.338 |
| TCCCGTTCAGTGAGAGAGA | 0.516 |
| TCCCCTGTAGTTGTCGAGA | 0.123 |
| TCCCTAACAGTCGGCGAGA | 0.163 |
| TCCCTGTTAGTGCCAGAGA | 0.193 |
| TCCCTTATAGTGGGGGAGA | 0.161 |
| TCCCCAGTAGTTGGTGAGA | 0.114 |
| TCCCGGCCAGTGGAGGAGA | 0.19 |
| TCCCAGGCAGTAGGCGAGA | 0.205 |
| TCCCTTGGAGTGGTAGAGA | 0.172 |
| TCCCAGTGAGTGATAGAGA | 0.528 |
| TCCCCACCAGTGGATGAGA | 1.05 |
| TCCCTTGCAGTACATGAGA | 0.298 |
| TCCCTTTAAGTAATAGAGA | 0.44 |
| TCCCTTCTAGTTGCTGAGA | 0.73 |
| TCCCCAGGAGTGGGCGAGA | 0.894 |
| TCCCTATAAGTCATTGAGA | 0.498 |
| TCCCGGGTAGTCTGAGAGA | 0.147 |
| TCCCTTCTAGTCTTTGAGA | 0.693 |
